{"source": "PubChem BioAssay (Tox21)", "note": "Several values for one entry are separate records, joined by “and”; a condition that tells them apart may be missing. Equal entries are not always repeated. Records with an inconclusive call do not appear. Unmarked numbers belong to inactive results. Activity calls are given as the source filed them. Calls come from the whole dose curve; as a rule, active = well fitted cell-killing curve with a large enough effect in the repeat runs; inconclusive = weak or mixed curves, or effect the other way; inactive = flat fitted curve, though single readings scatter. % is set by controls: 0 for no effect and ±100 for the full control effect; potency is the fitted concentration of half-maximal effect."}
{"test": "cAMP Responsive Elements (CRE) small molecule agonists, cell-based qHTS assay: qHTS cell viability counter screen (AID 2060914); note: nearly all actives have a fitted effect of over 50% in size", "conditions": "CRE-bla HEK293T viability, CellTiter-Glo luminescence, 5 h; series mostly up to 92.4 µM; activity change, negative = cytotoxicity: at the top concentration", "procedure,_shortened": "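Cytotoxicity counter screen multiplexed with the CRE-bla reporter assay in HEK 293T cells: 3 h compound exposure at 37 °C, followed by CellTiter-Glo luminescence measured in the same wells.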"}
{"smiles": "NC1CCCCC1", "Potency": "inactive"}
{"smiles": "NC(=O)NNc1ccccc1", "Potency": "inactive"}
{"smiles": "Nc1ccc(Cl)c(N)c1", "Potency": "inactive"}
{"smiles": "CCCCCCCCCCCCCCCCCC(=O)OCC(CC)CCCC", "note": "(stereo not given)", "activity change, negative = cytotoxicity": "3.57%"}
{"smiles": "O=C(O)c1ccccc1Nc1cc(Cl)ccc1C(=O)O", "activity change, negative = cytotoxicity": "0.206% [at 18.9 µM]"}
{"smiles": "Nc1ccc2ccccc2c1S(=O)(=O)O", "activity change, negative = cytotoxicity": "-11.9%"}
{"smiles": "O=C(O)Cc1cccc(-c2cc(CCCCCCc3ccc(O[C@H]4O[C@H](CO)[C@@H](O)[C@H](O)[C@@H]4O)c(-c4cccc(CC(=O)O)c4)c3)ccc2O[C@H]2O[C@H](CO)[C@@H](O)[C@H](O)[C@@H]2O)c1", "activity change, negative = cytotoxicity": "10.9% [at 0.349 µM]"}
{"smiles": "COc1cc2ncnc(Nc3cccc(Cl)c3)c2cc1OC", "activity change, negative = cytotoxicity": "4.77% [at 18.9 µM]"}
{"smiles": "Cc1c(F)cc2c(=O)c(C(=O)O)cn3c2c1CCC3C", "note": "(stereo not given)", "activity change, negative = cytotoxicity": "2.45% [at 42.5 µM]"}
{"smiles": "CCCOC(=O)CCCCC(=O)OCCC", "activity change, negative = cytotoxicity": "2.16%"}
{"smiles": "O=S(=O)(O)CCN1CCN(CCO)CC1", "activity change, negative = cytotoxicity": "8.05%"}
{"smiles": "CCc1occc(=O)c1O", "activity change, negative = cytotoxicity": "-0.92%"}
{"smiles": "CC1=CC(=O)CC(C)(C)C1", "Potency": "inactive"}
{"smiles": "O=C1CCCC(=O)C1", "activity change, negative = cytotoxicity": "-0.229%"}
{"smiles": "Cc1ccccc1S", "activity change, negative = cytotoxicity": "1.2% [at 42.5 µM]"}
{"smiles": "CCCCCCCCCCCCc1ccc(O)cc1", "Potency": "61.1 µM (active)"}
{"smiles": "CC(=O)OC(C)(C)C", "activity change, negative = cytotoxicity": "2.87%"}
{"smiles": "CN1CCOCC1", "Potency": "inactive"}
{"smiles": "NCCN1CCNC1=O", "activity change, negative = cytotoxicity": "0.75%"}
{"smiles": "Cc1cccc(C)c1NC(=O)CN(CC(=O)O)CC(=O)O", "activity change, negative = cytotoxicity": "-0.393% [at 42.5 µM]"}
{"smiles": "Cc1nc2ccccc2c(=O)o1", "activity change, negative = cytotoxicity": "14.3%"}
{"smiles": "CC(=O)C(C)=O", "activity change, negative = cytotoxicity": "-10.7%"}
{"smiles": "COc1ccc(O)cc1", "Potency": "inactive"}
{"smiles": "CS(=O)(=O)c1ccc([C@@H](O)[C@@H](CF)NC(=O)C(Cl)Cl)cc1", "activity change, negative = cytotoxicity": "0.252% [at 42.5 µM]"}
{"smiles": "COC(=O)CCCC(=O)OC", "Potency": "inactive"}
{"smiles": "CC(=O)CCC1=C(C)CCCC1(C)C", "activity change, negative = cytotoxicity": "2.7%"}
{"smiles": "COc1ccc(C2C(=O)c3ccccc3C2=O)cc1", "activity change, negative = cytotoxicity": "-0.746% [at 42.5 µM]"}
{"smiles": "O=c1[nH]c(=O)c2ccccc2o1", "activity change, negative = cytotoxicity": "7.71% [at 42.5 µM]"}
{"smiles": "O=C(O)CNC(=O)CNC(=O)CNC(=O)CSC(=O)c1ccccc1", "activity change, negative = cytotoxicity": "10.5% [at 42.5 µM]"}
{"smiles": "CCCC(CC)c1ccccc1", "note": "(stereo not given)", "activity change, negative = cytotoxicity": "13%"}
{"smiles": "CNCCCCOc1ccccc1Cc1ccccc1", "activity change, negative = cytotoxicity": "-21.8% [at 42.5 µM]"}
{"smiles": "CC(C)=CCC/C(C)=C/CC/C(C)=C/CO", "activity change, negative = cytotoxicity": "-2.34%"}
{"smiles": "Nc1ccccc1S(=O)(=O)O", "activity change, negative = cytotoxicity": "9.32%"}
{"smiles": "CN(C)c1ccc(C(=C2C=CC(=[N+](C)C)C=C2)c2ccc(N(C)C)cc2)cc1", "Potency": "48.3 µM (active) and 61.1 µM (active) and 29.8 µM (active)"}
{"smiles": "CCCCCCCCCCCCCCCC", "activity change, negative = cytotoxicity": "-4.99%"}
{"smiles": "COc1ccc(NC(C)=O)cc1", "activity change, negative = cytotoxicity": "-5.93%"}
{"smiles": "CC(C)NCC(O)COc1ccc(CCOCC2CC2)cc1", "note": "(stereo not given)", "activity change, negative = cytotoxicity": "6.94% [at 42.5 µM]"}
{"smiles": "CC(CSC(=O)c1ccccc1)C(=O)N1C[C@@H](Sc2ccccc2)C[C@H]1C(=O)O", "note": "(stereo not given in full)", "activity change, negative = cytotoxicity": "-0.289% [at 18.9 µM]"}
{"smiles": "O=C(OCCN1CCOCC1)c1cccnc1Nc1cccc(C(F)(F)F)c1", "activity change, negative = cytotoxicity": "5.67% [at 42.5 µM]"}
{"smiles": "c1cc[c]([Bi]([c]2ccccc2)[c]2ccccc2)cc1", "activity change, negative = cytotoxicity": "0.0394%"}
